According to PubChem BioAssay (NCI):
This is part of a sample that, as a whole, favours compounds with a hit. Of some 83,000 tested, about 20% had one in any assay.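 Treatment: one concentration, 48 hours, 96-well format. Scoring: percent growth, with anything below 10 considered active.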 A number with no mark means an inactive call. Activity calls are given as the source filed them.

Assays:
Test in all cases: NCI-60 one-dose screen, 48 h (100 = growth as untreated, 0 = no growth, -100 = all killed)
Conditions in all cases: 10 µM unless noted
NCI-H226 lung = system: NCI-H226 lung
NCI-H322M lung = system: NCI-H322M lung
HOP-62 NSCLC = system: HOP-62 NSCLC
NCI-H460 lung = system: NCI-H460 lung
HOP-92 NSCLC = system: HOP-92 NSCLC
NCI-H522 lung = system: NCI-H522 lung
A549/ATCC NSCLC = system: A549/ATCC NSCLC
786-0 renal = system: 786-0 renal
DU-145 prostate = system: DU-145 prostate
K-562 leukemia = system: K-562 leukemia
MALME-3M melanoma = system: MALME-3M melanoma
MDA-MB-231 breast = system: MDA-MB-231 breast
RXF 393 renal = system: RXF 393 renal
SF-268 CNS = system: SF-268 CNS
SF-295 CNS = system: SF-295 CNS
SF-539 CNS = system: SF-539 CNS
UACC-257 melanoma = system: UACC-257 melanoma
M14 melanoma = system: M14 melanoma
HCT-15 colon = system: HCT-15 colon
COLO 205 colon = system: COLO 205 colon

Row | Compound | growth (NCI-H226 lung) | growth (NCI-H322M lung) | growth (HOP-62 NSCLC) | growth (NCI-H460 lung) | growth (HOP-92 NSCLC) | growth (NCI-H522 lung) | growth (A549/ATCC NSCLC) | growth (786-0 renal) | growth (DU-145 prostate) | growth (K-562 leukemia) | growth (MALME-3M melanoma) | growth (MDA-MB-231 breast) | growth (RXF 393 renal) | growth (SF-268 CNS) | growth (SF-295 CNS) | growth (SF-539 CNS) | growth (UACC-257 melanoma) | growth (M14 melanoma) | growth (HCT-15 colon) | growth (COLO 205 colon)
1 | Nc1nc(N)c2c(n1)NC(c1ccc(F)cc1)CC(c1ccc(Nc3nc(NCCO)nc(Nc4ccc(Cl)cc4)n3)cc1)=N2 (configuration not stated) | 22.2% | 29.1% | 68.1% | -54.5% (active) | -65.5% (active) | -18.4% (active) | 57% | -71.1% (active) | 12.2% | 0.513% (active) | -60.4% (active) | -75.8% (active) | -77.4% (active) | 38.7% | 9.06% (active) | -78.9% (active) | 106% | -66.1% (active) | -48.3% (active) | 
2 | COc1ccc(C(=O)/C=C/c2ccc(Oc3nc(NCCO)nc(N4CCOCC4)n3)c(OC)c2)cc1 | 92.9% | 96.6% | 106% | 79.8% |  | 66.4% | 103% | 100% | 95% | 6.9% (active) | 84.7% | 85.3% | 108% | 85.5% | 104% | 82.5% | 89.9% | 86.8% | 36.2% | 114%
3 | CC1=C(C)C(=O)C(Nc2ccccc2)=C(Cl)C1=O | 96.9% | 99.3% | 92.6% | 95.7% |  | 83.5% | 99.8% | 99.2% | 101% | 15.9% | 108% | 15.4% | 96.8% | 95.4% | 102% | 95.4% | 90.3% | 95.9% | 94.2% | 107%
4 | N#Cc1ccc(/C=N/NC(=O)c2[nH]c3ccc(Br)cc3c2-c2ccccc2)s1 | 46.9% | 45.9% | 26.9% | 3.12% (active) | 33.9% | -22.7% (active) | 22.4% | 10.2% | 19.3% | 8.83% (active) | 50.1% | 22.1% | 56% | 30% | 11.7% | 2.47% (active) | 40.9% | 9% (active) | 8.95% (active) | 
5 | C#Cc1nc(C2=C(C)C(O)CC2)cs1 (configuration not stated) | 110% | 111% | 103% | 113% |  | 97.2% | 100% | -87.8% (active) | 110% | 114% | 109% | 112% | 95.6% | 108% | 113% | 108% | 102% | 101% | 98.9% | 118%
6 | O=C(Nc1nc2ccc(O)cc2s1)c1cccc(C(F)(F)F)c1 | 84.2% | 84.3% | 88.6% | 56.7% |  | 35.6% | 57% | 77.1% | 65.9% | 18.7% | 81.6% | 90.7% | 103% | 59.4% | 69.9% | 72.5% | 70.1% | 50.1% | 47.1% | 107%
7 | N/C(=N\c1nc2c(Cl)cc(Cl)cc2s1)C(Cl)(Cl)Cl | 73.5% | -55.6% (active) | 20.1% | -1.22% (active) |  | 82.4% | -12.9% (active) | 85.4% | -27.8% (active) | 71.3% | 91.7% | 38.4% | 53.7% | 75.7% | 11.3% | 44.5% | 78.1% | 93.3% | 57.5% | -16% (active)
8 | Fc1ccc(-c2cc3nc(C(Cl)Cl)nc(-c4ccccc4)n3n2)cc1 | 85.7% | -33.9% (active) | -36.9% (active) | -69.1% (active) |  | 42.4% | -45.6% (active) | 5.34% (active) | -33.8% (active) | 19.2% | 47.2% | -10.2% (active) | -62.9% (active) | 10.2% | 2.73% (active) | -10.6% (active) | -2.11% (active) | 26.9% | 7.35% (active) | -72.5% (active)
